Bioassay records from PubChem.
This is a sample that favours compounds with a hit; in the whole collection about 3.9% have one here.
WT yeast gro inh: growth inhibition of WT yeast, mitochondrial fusion screen; mitochondrial fusion phenotypic screen, WT strain; inhibition, % at 10 µM; 190,000 tested, 2.1% active; in the data active = inhibition above about 58%; tested in S. cerevisiae
Rtt109 Vps75: blocks Candida albicans Rtt109/Vps75 acetyltransferase activity; AID 540336; 330,000 tested, 0.16% active; purified Rtt109/Vps75, ThioGlo CoA-SH fluorescence, 4 h; inhibition, % at 34.9 µM; Q5AAJ8;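 active = inhibition of at least 50% in every replicate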
Target sequence (Q5AAJ8 whole entry, looked up): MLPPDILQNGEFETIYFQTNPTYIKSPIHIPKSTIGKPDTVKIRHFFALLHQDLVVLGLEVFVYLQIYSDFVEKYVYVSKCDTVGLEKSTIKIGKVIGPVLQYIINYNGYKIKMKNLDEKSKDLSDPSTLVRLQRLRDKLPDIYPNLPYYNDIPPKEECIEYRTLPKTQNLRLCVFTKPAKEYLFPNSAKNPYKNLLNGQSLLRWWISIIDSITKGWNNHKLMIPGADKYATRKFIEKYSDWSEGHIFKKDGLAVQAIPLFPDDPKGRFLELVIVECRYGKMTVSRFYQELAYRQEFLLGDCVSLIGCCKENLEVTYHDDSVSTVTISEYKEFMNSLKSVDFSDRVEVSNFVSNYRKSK
Platelet DG rel: modulates dense granule release in human platelets. inhibition, %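 (compounds screened at 7.5 µM in platelet-rich plasma)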. AID 1663. human platelet-rich plasma, SFLLRN dense granule ATP release, luminescence. 300,000 tested, 0.22% active;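 active = mean replicate score, as percent of positive control, at or above 50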
TPT1 inhibitor: inhibitors of Candida albicans tRNA 2'-phosphotransferase TPT1; recombinant caTPT1, FP RNA substrate dephosphorylation; inhibition, % at 5 µM; 300,000 tested, 0.81% active;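 active = inhibition above the mean of all tested compounds plus 3 SD, set per screening campaign, cut at about 24% in these data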;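 note: plate controls were DMSO alone for no effect and ferristatin control at 100 nM for full effect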
SKKanGAS inh: inhibitors of SKKanGAS S. pyogenes growth in kanamycin (SK-promoter or general growth effect); 300,000 tested, 1.3% active; BacTiter-Glo, 6 h; inhibition, % at 7.5 µM;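 active = mean replicate score, as percent of positive control median, at least 50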;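 note: strain carries kanamycin resistance gene driven by streptokinase promoter and grows in 40 µg/ml kanamycin; loss of luminescence reflects streptokinase promoter inhibition or plain growth inhibition; 0% = median of DMSO wells and 100% = positive control at its reference dose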
PHOSPHO1 block: blocks human PHOSPHO1 phosphatase activity | inhibition, % at 13.3 µM | 290,000 tested, 1.1% active | recombinant PHOSPHO1, absorbance phosphatase assay | Q8TCT1; in the data active = inhibition above about 60%
Target sequence (Q8TCT1 whole entry, looked up): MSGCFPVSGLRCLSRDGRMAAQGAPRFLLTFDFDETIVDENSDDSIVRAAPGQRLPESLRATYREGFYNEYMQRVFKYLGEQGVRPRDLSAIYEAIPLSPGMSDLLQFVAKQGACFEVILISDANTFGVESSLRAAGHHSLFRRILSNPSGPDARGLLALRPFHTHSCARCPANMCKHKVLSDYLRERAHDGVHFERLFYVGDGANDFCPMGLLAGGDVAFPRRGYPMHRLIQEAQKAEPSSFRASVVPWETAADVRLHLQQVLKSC
The depositor's hits bear a star; i = inactive; . = no result given.

SMILES | WT yeast gro inh | Rtt109 Vps75 | Platelet DG rel | TPT1 inhibitor | SKKanGAS inh | PHOSPHO1 block
Cc1cc(C)nc(N2CCC(C(=O)NCCc3ccc(F)cc3)CC2)n1 | 69* | -9 | 9 | -1 | -8 | 26
COc1ccc(NC(=O)c2csc3c2CCCC3)cc1 | 17 | -15 | 11 | -2 | -10 | 11
CCNC(=S)N/N=C1\CCCCc2ccccc21 | 65 | -5 | -9 | 0 | -4 | 8
CCCC1=[N+](CC(C)=O)CCn2c(C)ccc21 | 2 | -5 | -3 | -3 | 7 | -7
CCCCCc1nnc(NC(=O)CN2C(=O)C3CCCCC3C2=O)s1 (centres undefined) | . | 43 | -1 | -6 | -1 | 37
O=C(CSc1nnc(C2CC2)n1C1CC1)Nc1cccc(Br)c1 | . | 1 | . | . | . | .
CCOC(=O)CN1NC2(CCCCCCC2)NC1=S | . | 13 | 6 | -3 | 2 | 8
COCCCNC(=S)Nc1ccccc1[N+](=O)[O-] | 6 | . | -4 | 0 | -2 | 60*
CCCCN(CCCC)C(=S)NC(=O)c1ccccc1Cl | 64* | 9 | 7 | -4 | -7 | 1
COc1ccccc1CNc1cc(C)ccc1C | -3 | 3 | 6 | -1 | 9 | 13
COC(=O)c1sccc1NC(=S)N1CCN(c2cccc(C)c2C)CC1 | 74* | -11 | 8 | -6 | 4 | -15
CCOc1ccccc1OCC(=O)Nc1ccc(S(=O)(=O)Nc2ncccn2)cc1 | -3 | . | 6 | -1 | 3 | 2
COc1cc(OC)cc(C(=O)N[C@H](C(=O)OCC(=O)c2ccc(C)c([N+](=O)[O-])c2)C(C)C)c1 | . | -4 | . | . | . | .
COc1ccc(C(NC(=O)C(C)C)c2ccc3cccnc3c2O)cc1 (centres undefined) | . | . | -9 | -3 | 55* | 46
Cc1cc(N/N=C/c2cccc(Br)c2)nc2ccccc12 | 67 | 0 | 3 | 0 | 91* | -2
CC(C)c1ccc(/C=C/C(=O)NCCCc2ccccc2)cc1 | 61* | 25 | -7 | -3 | 19 | 30
Cc1ccc(C(O)CSc2nnc(-c3ccc4ccccc4c3)n2C)cc1 (centres undefined) | . | -4 | 16 | -5 | 0 | 40
COCCCNC(=O)CC1C[C@H](C(=O)N2CCOCC2)[C@@]2(CCC3CCCC3)c3[nH]c4ccc(OC)cc4c3CCN2C1=O (some centres undefined) | . | 5 | . | . | . | .
O=C(NC(=S)Nc1ccccc1Br)C1CCC1 | . | 10 | 1 | -1 | 2 | 26
COc1ccc(NC(=O)/C(Cl)=C(/Cl)S(=O)Cc2ccccc2)cn1 (centres undefined) | 76 | 10 | 57* | -6 | -21 | 40
Cc1cccnc1Nc1ncnc(N)c1[N+](=O)[O-] | 6 | 17 | 4 | -1 | 9 | 61*
O=C(O)C[C@@H](CNC(=O)COc1ccc2ccc(=O)oc2c1)c1ccc(Cl)cc1 | . | 11 | 5 | -6 | 3 | 38
CCOc1ccc(CCN2C(=S)N([C@@H](CC(C)C)CN3CCCC3CN3C(=S)NC[C@@H]3Cc3ccc(O)cc3)C[C@@H]2CC(C)C)cc1 (some centres undefined) | . | -2 | . | . | . | .
CCc1cc2c(=O)n(Cc3ccco3)c(SCc3c(C)noc3C)nc2s1 | 32 | -1 | -1 | 3 | 99* | 0
Cc1cc(C(=O)CSc2nnc(-c3cccs3)n2Cc2ccccc2)c(C)n1C | -1 | 15 | 6 | 4 | 7 | 90*
SMILES | WT yeast gro inh | Rtt109 Vps75 | Platelet DG rel | TPT1 inhibitor | SKKanGAS inh | PHOSPHO1 block
Cc1ccc(C)c(-c2nnc(NC(=O)c3ccc([N+](=O)[O-])o3)o2)c1 | . | -10 | -5 | 0 | 80* | .
COc1ccccc1CNC(=S)Nc1cc(C)ccc1C | 66* | 18 | 3 | -3 | 13 | 48
COc1ccccc1NC(=O)CCc1c(C)[nH]c(=O)c(C#N)c1C | 7 | -14 | 40 | -1 | 0 | 18
CCCCn1c(-c2csc(CCC)c2)n[nH]c1=S | 73* | -8 | -1 | -5 | 12 | -33
O=C(Cn1nc(C(=O)O)c2ccccc2c1=O)Nc1cc(S(=O)(=O)N2CCCCC2)ccc1Cl | . | 8 | . | . | . | .
CCCCOc1ccc(-c2nc(SCC(N)=O)n[nH]2)cc1 | -7 | 0 | 8 | -3 | 10 | 15
COCCn1c(-c2cc(OC)c(OC)c(OC)c2)nc2oc3cc(OC)ccc3c(=O)c2c1=O | . | . | -4 | 0 | 55* | -10
CCCc1ccc(Oc2cc(NN3CCCCC3)c([N+](=O)[O-])cc2[N+](=O)[O-])cc1 | . | -2 | -4 | -3 | -4 | -36
CCN(CC)c1ccc2cc(NC(=O)CCC(=O)O)c(=O)oc2c1 | 35 | i | -6 | -28 | -8 | 7
COc1ccc(/C=N/NC(=O)c2nn(-c3ccc(Cl)cc3)c(=O)c3c(N)scc23)cc1 | 44 | 1 | 0 | -1 | 12 | 100*
Cc1cccc(NC(=S)NNC(=O)c2ccc(Br)o2)c1 | -5 | -4 | 12 | 1 | 2 | 88*
CC(=O)c1ccc(N2CCN(CC(O)COC(c3ccccc3)c3ccccc3C)CC2)cc1 (centres undefined) | . | -4 | 4 | 0 | -3 | 16
Cc1nc(S/C(=C/c2ccc(-c3ccc(C(=O)O)cc3)o2)C(=O)O)n[nH]1 | . | 18 | -21 | 16 | -1 | 42
CC(CC(=O)N1CCN(c2ccccc2)CC1)S(=O)(=O)c1ccc2c(c1)NC(=O)CO2 (centres undefined) | . | 1 | -11 | 3 | 0 | 42
O=C(Nc1ccccc1C(=O)NCCCN1CCOCC1)c1ccccc1 | . | -8 | -3 | 0 | -3 | 10
COc1ccc(-c2[nH]ncc2CN2CCN(c3ccccn3)CC2)c(OC)c1 | -9 | 0 | 16 | -4 | -4 | 60*
Cn1nccc1C(=O)NC(=S)Nc1sc2c(c1C#N)CCCCC2 | 5 | -3 | -3 | 4 | 3 | 68*
CC1CCCN(S(=O)(=O)c2ccc(C(=O)Nc3nnc(-c4ccccc4Cl)o3)cc2)C1 (centres undefined) | -5 | 1 | -2 | 7 | 97* | 10
CC(c1cccs1)N(Cc1ccco1)C(=O)Nc1ccc(Cl)c(Cl)c1 (centres undefined) | 64* | 10 | 0 | 0 | 27 | -4
O=c1cc(-c2ccc([N+](=O)[O-])cc2)nc2cc(-c3ccc(F)cc3)[nH]n12 | 22 | 12 | -4 | 2 | 68* | -9
Cc1cccc(C)c1NC(=O)CN(C)C(=O)c1ccc2c(=O)n3c(nc2c1)CCC3 | . | -3 | . | . | . | .
CC1(C)C2CCC1(C)C(OCC[N+](C)(C)CC(=O)OC1CCCCC1)C2 (centres undefined) | 26 | 58* | -3 | -3 | 0 | 4
COCCN(C(=O)COC(=O)CCc1ccccc1)c1c(N)n(Cc2ccccc2)c(=O)[nH]c1=O | . | 17 | . | . | . | .
O=C(CSc1nnc(-c2ccccn2)n1Cc1ccco1)c1ccccc1 | -5 | -2 | 2 | -4 | -2 | 59
CCCCn1c(/C=N/Nc2nc3ccccc3[nH]2)nc2ccccc21 | 28 | 0 | 4 | -2 | 95* | 4
